# From PubChem BioAssay AID1159580 (chemical genetic matrix, 2015)
# The campaign covered roughly 5,500 compounds. About 2,000 (36%) were called active. About 18% were inconclusive and are not listed. Some of the results follow. Values without a mark were called inactive. Cut-off read from the data, not from the text of the source: active = normalized growth mostly below about 0.91 (no sharp cut-off); inconclusive = no clear call, values can overlap the other calls; inactive = mostly above about 0.92.
# Experiment: chemical genetic growth profiling, strain panel (AID 1159580);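 note: tested at 20 µM; growth read once vehicle control cultures reached saturation at 30 °C; 1 = growth at the plate median or of vehicle wells; lower values mean less growth of the strain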
# Settings: growth OD
structure (smiles),measurement,setting,value
O=C(OCc1ccccc1)c1ccccc1,normalized growth,"S. cerevisiae deletion strains, locus YKL009W, strain mrt4, active compounds read low",0.934
same,normalized growth,"S. cerevisiae deletion strains, locus YKL068W, active compounds read low",0.961
same,normalized growth,"S. cerevisiae deletion strains, locus YKL085W, strain MDH1 (second series), active compounds read low",0.957
same,normalized growth,"S. cerevisiae deletion strains, locus YKL085W, strain MDH1, active compounds read low",0.957
same,normalized growth,"S. cerevisiae deletion strains, locus YKL160W, strain elf1, active compounds read low",0.951
same,normalized growth,"S. cerevisiae deletion strains, locus YKL190W, strain CNB1, active compounds read low",1
same,normalized growth,"S. cerevisiae deletion strains, locus YKR001C, strain vps1, active compounds read low",0.789 (active)
same,normalized growth,"S. cerevisiae deletion strains, locus YKR026C, strain gcn3, active compounds read low",0.954
same,normalized growth,"S. cerevisiae deletion strains, locus YKR091W, strain srl3, active compounds read low",0.952
same,normalized growth,"S. cerevisiae deletion strains, locus YLL001W, strain dnm1, active compounds read low",0.945
same,normalized growth,"S. cerevisiae deletion strains, locus YLL026W, active compounds read low",0.953
same,normalized growth,"S. cerevisiae deletion strains, locus YLL041C, strain sdh2, active compounds read low",0.965
same,normalized growth,"S. cerevisiae deletion strains, locus YLR027C, strain aat2, active compounds read low",0.954
same,normalized growth,"S. cerevisiae deletion strains, locus YLR039C, strain RIC1, active compounds read low",0.83
same,normalized growth,"S. cerevisiae deletion strains, locus YLR058C, strain SHM2, active compounds read low",0.987
same,normalized growth,"S. cerevisiae deletion strains, locus YLR102C, strain apc9, active compounds read low",0.969
same,normalized growth,"S. cerevisiae deletion strains, locus YLR113W, strain HOG1, active compounds read low",0.783 (active)
same,normalized growth,"S. cerevisiae deletion strains, locus YLR221C, strain rsa3, active compounds read low",0.925
same,normalized growth,"S. cerevisiae deletion strains, locus YLR258W, strain gsy2, active compounds read low",0.956
same,normalized growth,"S. cerevisiae deletion strains, locus YLR262C, strain YPT6 (second series), active compounds read low",0.739 (active)
same,normalized growth,"S. cerevisiae deletion strains, locus YLR262C, strain YPT6, active compounds read low",0.839
same,normalized growth,"S. cerevisiae deletion strains, locus YLR268W, strain sec22, active compounds read low",0.941
same,normalized growth,"S. cerevisiae deletion strains, locus YLR320W, strain mms22, active compounds read low",0.835 (active)
same,normalized growth,"S. cerevisiae deletion strains, locus YLR330W, strain CHS5, active compounds read low",0.982
same,normalized growth,"S. cerevisiae deletion strains, locus YLR342W, strain FKS1 (second series), active compounds read low",0.906
same,normalized growth,"S. cerevisiae deletion strains, locus YLR342W, strain FKS1, active compounds read low",0.944
same,normalized growth,"S. cerevisiae deletion strains, locus YLR357W, strain rsc2, active compounds read low",1.05
same,normalized growth,"S. cerevisiae deletion strains, locus YLR370C, strain arc18, active compounds read low",0.969
same,normalized growth,"S. cerevisiae deletion strains, locus YLR371W, strain rom2, active compounds read low",0.966
same,normalized growth,"S. cerevisiae deletion strains, locus YLR384C, strain iki3, active compounds read low",0.974
same,normalized growth,"S. cerevisiae deletion strains, locus YLR418C, strain cdc73, active compounds read low",0.885
same,normalized growth,"S. cerevisiae deletion strains, locus YML016C, strain PPZ1, active compounds read low",0.991
same,normalized growth,"S. cerevisiae deletion strains, locus YML032C, strain rad52, active compounds read low",0.948
same,normalized growth,"S. cerevisiae deletion strains, locus YML120C, strain ndi1, active compounds read low",0.939
same,normalized growth,"S. cerevisiae deletion strains, locus YML124C, strain tub3, active compounds read low",0.969
same,normalized growth,"S. cerevisiae deletion strains, locus YMR058W, strain fet3, active compounds read low",0.952
same,normalized growth,"S. cerevisiae deletion strains, locus YMR078C, strain ctf18, active compounds read low",0.957
same,normalized growth,"S. cerevisiae deletion strains, locus YMR125W, strain sto1, active compounds read low",0.966
same,normalized growth,"S. cerevisiae deletion strains, locus YMR129W, active compounds read low",0.967
same,normalized growth,"S. cerevisiae deletion strains, locus YMR205C, strain PFK2, active compounds read low",0.899
same,normalized growth,"S. cerevisiae deletion strains, locus YMR223W, strain ubp8, active compounds read low",0.925
same,normalized growth,"S. cerevisiae deletion strains, locus YMR231W, strain pep5, active compounds read low",0.984
same,normalized growth,"S. cerevisiae deletion strains, locus YMR263W, strain SAP30, active compounds read low",0.981
same,normalized growth,"S. cerevisiae deletion strains, locus YMR307W, strain GAS1, active compounds read low",1.06
same,normalized growth,"S. cerevisiae deletion strains, locus YNL067W, strain RPL9B, active compounds read low",0.954
same,normalized growth,"S. cerevisiae deletion strains, locus YNL071W, strain lat1, active compounds read low",0.889 (active)
same,normalized growth,"S. cerevisiae deletion strains, locus YNL128W, strain TEP1, active compounds read low",0.989
same,normalized growth,"S. cerevisiae deletion strains, locus YNL183C, strain NPR1, active compounds read low",0.868
same,normalized growth,"S. cerevisiae deletion strains, locus YNL209W, strain ssb2, active compounds read low",0.968
same,normalized growth,"S. cerevisiae deletion strains, locus YNL233W, strain BNI4, active compounds read low",0.931
same,normalized growth,"S. cerevisiae deletion strains, locus YNL248C, strain rpa49, active compounds read low",0.905
same,normalized growth,"S. cerevisiae deletion strains, locus YNL250W, strain rad50, active compounds read low",0.987
same,normalized growth,"S. cerevisiae deletion strains, locus YNL271C, strain bni1, active compounds read low",0.95
same,normalized growth,"S. cerevisiae deletion strains, locus YNL298W, strain CLA4, active compounds read low",0.954
same,normalized growth,"S. cerevisiae deletion strains, locus YNL307C, strain MCK1, active compounds read low",0.798 (active)
same,normalized growth,"S. cerevisiae deletion strains, locus YNL322C, strain KRE1 (second series), active compounds read low",0.973
same,normalized growth,"S. cerevisiae deletion strains, locus YNL322C, strain KRE1, active compounds read low",0.989
same,normalized growth,"S. cerevisiae deletion strains, locus YNR049C, strain mso1, active compounds read low",0.954
same,normalized growth,"S. cerevisiae deletion strains, locus YNR052C, strain pop2, active compounds read low",1
same,normalized growth,"S. cerevisiae deletion strains, locus YOL006C, strain TOP1, active compounds read low",0.725
same,normalized growth,"S. cerevisiae deletion strains, locus YOL012C, strain htz1",1.34
same,normalized growth,"S. cerevisiae deletion strains, locus YOL147C, strain pex11, active compounds read low",0.974
same,normalized growth,"S. cerevisiae deletion strains, locus YOR001W, strain rrp6, active compounds read low",0.916
same,normalized growth,"S. cerevisiae deletion strains, locus YOR061W, strain CKA2, active compounds read low",0.988
same,normalized growth,"S. cerevisiae deletion strains, locus YOR069W, strain VPS5, active compounds read low",0.991
same,normalized growth,"S. cerevisiae deletion strains, locus YOR070C, strain gyp1, active compounds read low",0.965
same,normalized growth,"S. cerevisiae deletion strains, locus YOR080W, strain dia2, active compounds read low",0.985
same,normalized growth,"S. cerevisiae deletion strains, locus YOR083W, strain WHI5, active compounds read low",0.97
same,normalized growth,"S. cerevisiae deletion strains, locus YOR106W, strain vam3, active compounds read low",0.859 (active)
same,normalized growth,"S. cerevisiae deletion strains, locus YOR136W, strain idh2, active compounds read low",0.987
same,normalized growth,"S. cerevisiae deletion strains, locus YOR144C, strain elg1, active compounds read low",0.974
same,normalized growth,"S. cerevisiae deletion strains, locus YOR184W, strain ser1, active compounds read low",0.655 (active)
same,normalized growth,"S. cerevisiae deletion strains, locus YOR231W, strain MKK1, active compounds read low",0.86 (active)
same,normalized growth,"S. cerevisiae deletion strains, locus YOR265W, strain rbl2, active compounds read low",0.957
same,normalized growth,"S. cerevisiae deletion strains, locus YOR270C, strain vph1, active compounds read low",0.927
same,normalized growth,"S. cerevisiae deletion strains, locus YOR290C, strain snf2, active compounds read low",0.941
same,normalized growth,"S. cerevisiae deletion strains, locus YOR316C, strain cot1, active compounds read low",0.974
same,normalized growth,"S. cerevisiae deletion strains, locus YPL051W, strain arl3, active compounds read low",0.96
same,normalized growth,"S. cerevisiae deletion strains, locus YPL078C, strain atp4, active compounds read low",0.933
same,normalized growth,"S. cerevisiae deletion strains, locus YPL106C, strain sse1, active compounds read low",1
same,normalized growth,"S. cerevisiae deletion strains, locus YPL240C, strain hsp82, active compounds read low",0.958
same,normalized growth,"S. cerevisiae deletion strains, locus YPL241C, strain CIN2, active compounds read low",0.99
same,normalized growth,"S. cerevisiae deletion strains, locus YPL256C, strain CLN2, active compounds read low",0.832
same,normalized growth,"S. cerevisiae deletion strains, locus YPR119W, strain clb2, active compounds read low",0.975
same,normalized growth,"S. cerevisiae deletion strains, locus YPR141C, strain kar3, active compounds read low",0.949
same,normalized growth,"S. cerevisiae deletion strains, locus YPR163C, strain tif3, active compounds read low",0.975
same,normalized growth,"S. cerevisiae deletion strains, locus YPR167C, strain met16, active compounds read low",0.96
same,normalized growth,"S. cerevisiae deletion strains, strain wtn01, active compounds read low",0.928
same,normalized growth,"S. cerevisiae strains, strain wild type, active compounds read low",0.984
